The source of these data is PubChem BioAssay (NCATS).

Values joined by “and” are separate entries in the source; they are usually repeats but may differ in a detail not shown here. Identical values can stand only once. Unmarked numbers belong to inactive results. Results filed as inconclusive are left out. Active and inactive are the calls of the source. Unless noted, the call rests on the fitted dose curve; in most records, active means well fitted curve in the direction sought with a large enough effect; inconclusive means small, poorly fitted or top-dose-only effect, or another doubt; inactive means no such curve, though single readings can be large; an effect the other way counts as inactive or inconclusive.

The nature of test [1]: qHTS assay for small molecule disruptors of the mitochondrial membrane potential - 5 hr assay (AID 651755; calls by dose curve; further: nearly all actives have a fitted effect of over 40% in size; further: potency means the concentration at half of the fitted maximal effect). Put shortly: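 HepG2 cells, attached overnight at 37C, were exposed to compound or DMSO for 5 hr at 37C, 5% CO2. Mito-MPS dye was then added for 30 min, and fluorescence read at 490/535 nm (monomers) and 540/590 nm (aggregates).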
(qHTS replaces the single test concentration by a dilution series.)

Test [2] addresses Tumor necrosis factor (Homo sapiens) (UniProt P01375). The test is described as follows: qHTS assay to identify small molecules that stimulate Tumor Necrosis Factor-alpha (TNF-alpha) secretion (AID 651757; active means well fitted curve in the direction sought with a large enough effect in the signal ratio; the % refers to the signal ratio; further: 0% is about no effect). A digest of the protocol:
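THP-1 cells were exposed to compounds for 17 hrs at 37 C, after which secreted TNF-alpha was measured by homogeneous HTRF (TR-FRET) using cryptate- and XL665-labeled anti-TNF-alpha antibodies, read after 3 hr at room temperature.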

The target in test [3] is Peroxisome proliferator-activated receptor alpha (Homo sapiens) (UniProt Q07869). The test is described as follows: qHTS assay for small molecule agonists of the peroxisome proliferator-activated receptor alpha (PPARalpha) signaling pathway (AID 651778). Further: % of control where 0% means no effect. Particulars: PathHunter PPARalpha complementation, chemiluminescence, 6 h; max response: active compounds read high. Put shortly:
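Cells plated at 2,000/well and held overnight at 37 C, 5% CO2, then compound added by pin tool for 6 hr; after PathHunter detection reagent and 60 min at room temperature, chemiluminescence from enzyme complementation was read.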

Test [4] deals with Nuclear receptor ROR-gamma (Homo sapiens) (UniProt P51449). The test is described as follows: qHTS assay for small molecule antagonists of the retinoid-related orphan receptor gamma (ROR-gamma) signaling pathway (AID 651802). Further: nearly all actives have a fitted effect of over 60% in size. Further: potency means the concentration at half of the fitted maximal effect. A digest of the protocol:
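CHO cells carrying TET-inducible ROR-gamma and an ROR response element–luciferase reporter were exposed to compound, then induced with doxycycline. After 16hr at 37C, luminescence was read; lower signal indicates antagonism.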

The nature of test [5]: qHTS assay for small molecule agonists of the antioxidant response element (ARE) signaling pathway measured by Nrf2-dependant transcriptional activity (AID 720636; active means well fitted curve in the direction sought with a large enough effect in the repeat runs; an effect the other way counts as inactive or inconclusive;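 further: HepG2 cells with an ARE-driven luciferase reporter; % of control where 0% means no effect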). A digest of the protocol: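 HepG2 ARE-luc reporter line, 1% dialyzed FBS; 6 hr attachment at 37 C, compound pinned in, 16 hr at 37 C/5% CO2; ONE-Glo, 30 min RT, luminescence read.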
Test [6] can be described thus: qHTS assay for small molecule antagonists of the retinoid-related orphan receptor gamma (ROR-gamma) signaling pathway - cell viability counter screen (AID 720652; active means well fitted curve in the direction sought with a large enough effect in the repeat runs; an effect the other way counts as inactive or inconclusive;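 further: compound exposure lasted 16 hr before ATP read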; further: potency means the concentration at half of the fitted maximal effect). A digest of the protocol: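 Counter screen in CHO cells carrying TET-inducible ROR-gamma and an ROR response element-luciferase reporter; cells plated 5 hr, compound pinned, doxycycline added, then 16 hr at 37 C. Viability read as intracellular ATP by CellTiter-Glo luminescence.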

A short description of test [7]: qHTS Assay for Identifying Gametocytocidal Compounds (AID 743244). Further: potency means the concentration at half of the fitted maximal effect.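 On max response: on the % scale 0 is the no-effect control and ±100 the full control effect; actives lower the fluorescent signal which means gametocytes are killed.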 The settings on record: P. falciparum 3D7 stage III-V gametocytes, alamarBlue, 72 h; max response: active compounds read low. A digest of the protocol: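 Using 20,000 stage III–V 3D7 gametocytes per well, compounds were incubated 72 h under 37 °C/5% CO2. Viability was then assessed by 24 h alamarBlue reduction, measured fluorometrically at 525/598 nm.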

A short description of test [8]: qHTS for small molecule inhibitors of Yes1 kinase: Counter Assay (AID 686950).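 Further: no kinase present so only ADP-Glo detection of a fixed ADP amount is tested; luminescence from ADP-Glo reporting ADP in a fixed ATP and ADP mixture; series mostly up to about 77 µM; 0% = DMSO wells with ATP plus ADP and -100% = ATP-only wells without ADP.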 Put shortly:
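Enzyme-free ADP-Glo interference check: compounds were preincubated 20 min in buffer, then an ATP/ADP mix (0.08 mM ATP, 0.02 mM ADP final) was added for 60 min at room temperature before two-step ADP-Glo luminescence detection.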

The nature of test [9]: qHTS assay for environmental chemicals that activate the Aryl hydrocarbon Receptor (AhR) signaling pathway (AID 651777). Further: % of control where 0% means no effect; nearly all actives have a fitted effect of over 15% in size. The settings on record: 1A2-DRE human hepatoma cells, luciferase, 24 h; active compounds read high. Put shortly: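 Luminescence read-out: One-Glo added for 30 min at RT after 24 hr compound treatment (37 C, 5% CO2) of human hepatoma cells expressing a DRE/CYP1A2 promoter–luciferase reporter; increased signal indicates AhR activation.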

The nature of test [10]: qHTS for compounds that reverse cellular toxicity of Amyloid beta (A-beta) peptide in yeast: LOPAC Validation Assay (AID 720559).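 Further: plate controls were DMSO for no effect and equimolar ferric chloride plus clioquinol rescue for full effect.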 Put shortly: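 Medium dispensed, compounds pinned, A-beta yeast suspension added; plates held at 30 C for 48 hr; absorbance measured at 600 nm to gauge growth; values scaled between DMSO and FeCl3/clioquinol (equimolar) controls.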
The nature of test [11]: qHTS for Activators of Parkin Expression: LOPAC Validation Assay (NLuc Reporter) (AID 720572). A digest of the protocol:
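Neuronal line stably carrying a FLuc/NLuc coincidence reporter under the Parkin promoter, seeded 24 h, then dosed in 7-point series for 24 h at 37 C. NLuc luminescence read after FLuc; normalized to DMSO and positive control (100%).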

Test [12] in a line: qHTS for Activators of Parkin Expression: LOPAC Validation Assay (FLuc Reporter) (AID 720573). A digest of the protocol:
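Cells seeded, 24 h; compounds pinned, 7-pt dose response; 24 h at 37 C/5% CO2; volume reduced; FLuc reagent 10 min RT; luminescence read. Normalization: DMSO = 0, positive control = 100%.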

Test [13] has as its target T1, Hexokinase-4 (Homo sapiens) + Glucokinase regulatory protein (Homo sapiens) (UniProt P35557+Q14397). The test is described as follows: qHTS assay for inhibitors of recombinant human GCK-GKRP interaction: Diaphorase-coupled assay (AID 743205). A digest of the protocol:
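25 mM Hepes pH 7.6, 5 mM glucose, 0.4 mM ATP, 4 U/ml G6PDH; 10 nM each GST-GCK/FLAG-GKRP. Kinetic fluorescence read, 1/min × 30 min. Normalized: DMSO ± enzyme = max/min.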

In test [14] the target is T1, Hexokinase-4 (Homo sapiens) + Glucokinase regulatory protein (Homo sapiens). The experiment in a line: qHTS assay for inhibitors of recombinant human GCK-GKRP interaction: ADP-Glo assay (AID 743206).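 Further: plate controls were DMSO plus enzyme for no effect and no enzyme for full effect.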 A digest of the protocol:
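GST-GCK and FLAG-GKRP (15 nM each in the dispensed mix, with 2 uM S6P) react with 0.4 mM ATP and 5 mM glucose (final) in Hepes pH 7.6 for 60 min at room temperature. ADP is measured by ADP-Glo luminescence.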

Test [15] has the same target. The experiment in a line: qHTS assay for inhibitors of recombinant human GCK-GKRP interaction: HTRF assay (AID 743207).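 Further: 0% = DMSO with GCK present and -100% = DMSO wells lacking GCK.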 A digest of the protocol: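 5 nM GST-GCK + 5 nM FLAG-GKRP + 2 uM S6P, pH 7.1 buffer (25 mM Hepes, 2 mM MgCl2, 25 mM KCl, 1 mM DTT, Tween/BSA); pin-transferred cpd; anti-FLAG XL665/anti-GST K; 60 min RT; HTRF.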
In test [16] the target is Tyrosine-protein kinase Yes (Homo sapiens) (UniProt P07947). The test is described as follows: qHTS for small molecule inhibitors of Yes1 kinase: Primary Screen (AID 686947).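 Further: plate controls were DMSO with enzyme for no effect and no-enzyme DMSO wells for full effect; nearly all actives have a fitted effect of over 60% in size.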 Put shortly:
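ADP-Glo luminescence readout; final 4 nM Yes1, 0.1 mM ATP, 0.3 mg/mL poly(E4Y), Tris pH 7.5, MgCl2, DTT, Brij-35. 20 min compound preincubation, 60 min reaction at RT. Normalized to DMSO wells with and without enzyme.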

Test [17] can be described thus: qHTS assay to identify small molecules that stimulate interleukin-8 (IL-8) secretion (AID 651758; active means well fitted activation curve with a large enough effect in the signal ratio; the % refers to the signal ratio; further: 0% is about no effect). A digest of the protocol:
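THP-1, 2000 cells/well; cpd 16 h, 37 C; add cryptate + XL665 anti-IL-8 Abs; RT 1-3 h; TR-FRET read.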

The nature of test [18]: qHTS for Inhibitors of Ubiquitin-specific Protease USP2a Using CHOP2 as the Reporter: K633 Counterscreen (AID 652168). Further: series mostly up to about 57 µM; % of control where 0% means no effect. A digest of the protocol: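 Cell-free interference counterscreen without USP2a: compounds pinned into enzyme-free buffer (20 mM Tris pH 8, 2 mM beta-mercaptoethanol, 0.05% Chaps), then DiUb K48-4IQF substrate added (100 nM stock); fluorescence read kinetically, Ex 525/Em 598.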

Test [19] is described as follows: qHTS for Inhibitors of Ubiquitin-specific Protease USP2a Using CHOP2 as the Reporter: Cytotox Assay (AID 652170).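 Further: series mostly up to about 46 µM; plate controls were DMSO-treated cells for no effect and wells without cells for full effect; nearly all actives have a fitted effect of over 70% in size.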 Put shortly:
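HCT116 human colon cancer cells, 600 per well in DMEM with 10% FBS, exposed to compounds for 72 hr at 37 deg C. ATP measured by CellTiter-Glo luminescence, normalized to DMSO cells and no-cell background.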

Sequence of Nuclear receptor ROR-gamma (Homo sapiens) (P51449 whole entry, looked up): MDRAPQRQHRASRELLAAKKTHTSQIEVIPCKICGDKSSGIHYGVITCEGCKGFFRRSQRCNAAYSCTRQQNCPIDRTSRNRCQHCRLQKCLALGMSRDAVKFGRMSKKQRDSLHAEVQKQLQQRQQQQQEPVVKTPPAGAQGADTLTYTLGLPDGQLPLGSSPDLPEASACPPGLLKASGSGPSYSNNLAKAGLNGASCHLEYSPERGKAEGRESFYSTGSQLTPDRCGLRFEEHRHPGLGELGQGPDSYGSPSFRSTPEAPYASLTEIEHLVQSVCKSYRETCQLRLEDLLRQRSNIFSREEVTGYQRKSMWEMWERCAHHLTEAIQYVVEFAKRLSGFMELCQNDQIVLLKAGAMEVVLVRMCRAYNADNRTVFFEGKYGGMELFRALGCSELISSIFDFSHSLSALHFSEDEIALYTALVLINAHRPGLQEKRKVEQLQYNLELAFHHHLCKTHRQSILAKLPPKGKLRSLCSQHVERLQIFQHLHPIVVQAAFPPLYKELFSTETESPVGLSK
Sequence of Tumor necrosis factor (Homo sapiens) (P01375 whole entry, looked up): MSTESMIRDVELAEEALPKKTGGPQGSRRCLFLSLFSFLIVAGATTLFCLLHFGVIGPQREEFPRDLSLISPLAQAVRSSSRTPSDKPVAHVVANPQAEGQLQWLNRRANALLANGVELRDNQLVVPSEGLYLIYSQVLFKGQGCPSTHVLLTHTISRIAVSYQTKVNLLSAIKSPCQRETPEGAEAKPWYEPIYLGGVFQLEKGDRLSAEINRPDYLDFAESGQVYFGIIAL
T1 sequence (P35557 whole entry, looked up): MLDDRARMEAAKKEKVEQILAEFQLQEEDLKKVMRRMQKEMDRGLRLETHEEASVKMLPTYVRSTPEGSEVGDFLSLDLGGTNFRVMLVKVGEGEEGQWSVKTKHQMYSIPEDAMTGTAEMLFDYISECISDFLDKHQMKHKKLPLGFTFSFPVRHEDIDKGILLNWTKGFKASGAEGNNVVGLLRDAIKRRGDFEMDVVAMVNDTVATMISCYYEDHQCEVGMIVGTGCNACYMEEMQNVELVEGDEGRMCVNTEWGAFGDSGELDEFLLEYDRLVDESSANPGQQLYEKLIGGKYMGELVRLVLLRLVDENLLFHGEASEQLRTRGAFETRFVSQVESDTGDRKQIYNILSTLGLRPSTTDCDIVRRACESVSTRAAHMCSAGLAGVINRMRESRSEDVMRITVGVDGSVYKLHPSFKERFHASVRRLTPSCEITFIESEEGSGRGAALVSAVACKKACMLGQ
T1 sequence (Q14397 whole entry, looked up): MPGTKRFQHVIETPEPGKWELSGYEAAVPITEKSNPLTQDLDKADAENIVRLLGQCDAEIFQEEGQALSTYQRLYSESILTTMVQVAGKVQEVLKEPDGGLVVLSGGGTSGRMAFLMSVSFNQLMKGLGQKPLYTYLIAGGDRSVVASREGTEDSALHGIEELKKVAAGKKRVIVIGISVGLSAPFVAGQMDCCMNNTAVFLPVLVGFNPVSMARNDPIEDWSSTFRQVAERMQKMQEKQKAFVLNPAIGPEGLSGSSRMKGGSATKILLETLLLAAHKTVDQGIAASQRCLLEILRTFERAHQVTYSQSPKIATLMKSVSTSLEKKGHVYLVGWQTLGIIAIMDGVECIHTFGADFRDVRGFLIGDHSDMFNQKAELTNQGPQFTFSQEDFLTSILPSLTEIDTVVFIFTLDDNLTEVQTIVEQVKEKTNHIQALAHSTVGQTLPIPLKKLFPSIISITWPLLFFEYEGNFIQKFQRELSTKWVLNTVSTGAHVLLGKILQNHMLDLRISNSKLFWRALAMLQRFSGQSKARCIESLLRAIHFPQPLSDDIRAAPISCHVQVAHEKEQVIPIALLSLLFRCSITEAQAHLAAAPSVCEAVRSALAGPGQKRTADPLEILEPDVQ
Sequence of Peroxisome proliferator-activated receptor alpha (Homo sapiens) (Q07869 whole entry, looked up): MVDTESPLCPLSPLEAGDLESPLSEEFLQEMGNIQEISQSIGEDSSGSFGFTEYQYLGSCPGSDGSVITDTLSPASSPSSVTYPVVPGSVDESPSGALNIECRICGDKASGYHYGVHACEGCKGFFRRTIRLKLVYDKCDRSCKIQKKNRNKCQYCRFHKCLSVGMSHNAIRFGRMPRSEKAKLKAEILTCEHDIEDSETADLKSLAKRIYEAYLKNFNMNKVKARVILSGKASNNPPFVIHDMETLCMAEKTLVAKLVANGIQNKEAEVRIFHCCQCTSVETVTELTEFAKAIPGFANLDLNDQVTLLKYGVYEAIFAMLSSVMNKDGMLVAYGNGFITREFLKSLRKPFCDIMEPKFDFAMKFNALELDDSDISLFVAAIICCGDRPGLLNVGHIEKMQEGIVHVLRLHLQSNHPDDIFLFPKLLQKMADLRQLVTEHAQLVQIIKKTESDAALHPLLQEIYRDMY
Sequence of Tyrosine-protein kinase Yes (Homo sapiens) (P07947 whole entry, looked up): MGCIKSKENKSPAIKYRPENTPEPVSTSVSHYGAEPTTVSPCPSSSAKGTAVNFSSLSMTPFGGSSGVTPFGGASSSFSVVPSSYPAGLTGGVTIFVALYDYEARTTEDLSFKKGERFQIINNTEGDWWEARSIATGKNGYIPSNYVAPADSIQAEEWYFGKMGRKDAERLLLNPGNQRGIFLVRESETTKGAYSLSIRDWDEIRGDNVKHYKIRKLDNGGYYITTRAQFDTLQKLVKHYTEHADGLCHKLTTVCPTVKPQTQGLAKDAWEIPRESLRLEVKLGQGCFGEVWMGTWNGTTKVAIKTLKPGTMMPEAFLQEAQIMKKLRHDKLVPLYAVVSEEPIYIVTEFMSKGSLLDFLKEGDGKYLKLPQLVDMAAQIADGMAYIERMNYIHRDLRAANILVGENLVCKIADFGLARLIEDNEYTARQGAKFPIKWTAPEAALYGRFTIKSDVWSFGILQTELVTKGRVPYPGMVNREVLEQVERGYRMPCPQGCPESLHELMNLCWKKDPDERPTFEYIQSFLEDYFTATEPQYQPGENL

Turning to `CCc1cc(C(N)=S)ccn1`, the Potency result in test [1], in test [4] and in test [6] was “inactive” in each case. Moreover, the compound was classed as inactive in test [2] and in test [5]. The max response in [3] is -3.66% and -3.46%; in test [7], -11%.
Regarding `COc1cc2c(Nc3ccc(Br)cc3F)ncnc2cc1OCC1CCN(C)CC1`, the compound was classed as inactive in [8]. Besides, in test [7], the Potency was 9.35 µM (active) and 5.62 µM (active).
For `CC(=O)[C@H]1CC[C@H]2[C@@H]3CCC4=CC(=O)CC[C@]4(C)[C@H]3CC[C@]12C`, the result in [2], in test [10], in [11], in test [12], in test [5] and in test [13] was inactive. The result in test [14] and in test [15] was inactive. In addition, in [9], the activation was 0.0693% and 1.75% and -2.26%. For the same compound, the max response was 1.94% and -2.09% and -1.65% in test [3]; -0.829% and 23.1% in test [7].
For the compound `N=C(N)c1ccc(OCCCCCOc2ccc(C(=N)N)cc2)cc1`, the result in test [2] and in [5] was inactive. Also, the max response in test [3] is -3.05% and -5.88%. Besides, the Potency result in test [6] is “inactive”. For the same compound, the Potency in test [7] was 6.31 µM (active).
For the compound `Cc1ccnc2c1NC(=O)c1cccnc1N2C1CC1`, the call in test [2] and in test [5] was inactive. For the same compound, in test [9], the activation was 0.221%. Further, the max response in test [3] is -3.94%; in [7], 21.9%. Further, the Potency result in test [4] and in [6] was “inactive” each time.
Turning to `CN(C)c1ccc(C(=C2C=CC(=[N+](C)C)C=C2)c2ccc(N(C)C)cc2)cc1`, the Potency in test [1] is 1.19 µM (active); in test [4], 2.37 µM (active); in test [6], 10.6 µM (active); in [7], 7.08 µM (active). The activation in test [9] is -11.2% and -3.03%. Moreover, the max response in test [3] is -11.8% and -11.3%. Moreover, in test [5], the call was inactive.
On to `CC(=O)CC(c1ccccc1)c1c(O)c2ccccc2oc1=O` (configuration not stated), for which the max response in test [3] was -0.925%. Besides, the compound was classed as inactive in test [5].
On to `CC(C)C[C@H](NC(=O)[C@H](CCc1ccccc1)NC(=O)CN1CCOCC1)C(=O)N[C@@H](Cc1ccccc1)C(=O)N[C@@H](CC(C)C)C(=O)[C@@]1(C)CO1`, for which the outcome in test [16] and in test [8] was inactive. Also, in [7], the Potency was 0.0118 µM (active).
For the compound `NNC(=O)c1ccncc1`, the Potency entry in test [1], in test [4] and in [6] was “inactive” each time. In addition, the call in test [2], in test [17] and in test [5] was inactive. Besides, the activation in test [9] was 4.86%. The max response was -1.45% in test [3] and -1.22% in [7].
In the case of `Cc1cc(NS(=O)(=O)c2ccc(N)cc2)no1`, the outcome in test [2], in test [18], in test [19] and in test [5] was inactive. Also, in [9], the activation was -0.784%. The max response was -1.17% in [3] and -4.78% in test [7]. The Potency result in test [4] and in test [6] was “inactive” each time.
